According to the supplement of paper PMC8728848:
About 410 targets per protein were measured; listed, in parts, are those with the strongest signals and a random draw of the rest.

Experiments:
Assay in all cases: glycan array binding signal (z-score within array); higher = stronger binding
Details in all cases: glycan notation: IUPAC condensed, linker removed
[1] = target: Fuc(a1-2)Gal(b1-4)GlcNAc(b1-2)[Fuc(a1-2)Gal(b1-4)GlcNAc(b1-4)]Man(a1-3)[Fuc(a1-2)Gal(b1-4)GlcNAc(b1-2)Man(a1-6)]Man(b1-4)GlcNAc(b1-4)GlcNAc
Procedure, shortened: (§1)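 The binding signal is a Z-score computed within each array and averaged over linkers. Arrays of the same protein sequence at different concentrations or buffers were also averaged together. Data originate from 3228 arrays in the Consortium for Functional Glycomics database, kept only where the protein sequence was available.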

[2] = target: Fuc(a1-2)Gal(b1-4)GlcNAc(b1-6)GalNAc
Procedure, shortened: as §1

[3] = target: Fuc(a1-2)Gal(b1-4)[Fuc(a1-3)]GlcNAc(b1-2)[Fuc(a1-2)Gal(b1-4)[Fuc(a1-3)]GlcNAc(b1-4)]Man(a1-3)[Fuc(a1-2)Gal(b1-4)[Fuc(a1-3)]GlcNAc(b1-2)Man(a1-6)]Man(b1-4)GlcNAc(b1-4)GlcNAc
Procedure, shortened: as §1

[4] = target: Fuc(a1-2)Gal(b1-4)[Fuc(a1-3)]GlcNAc(b1-3)Gal(b1-4)[Fuc(a1-3)]GlcNAc(b1-3)Gal(b1-4)[Fuc(a1-3)]GlcNAc
Procedure, shortened: as §1

[5] = target: Fuc(a1-2)Gal6S(b1-3)GlcNAc
Procedure, shortened: as §1

Fuc(a1-2)Gal6S(b1-4)Glc = target: Fuc(a1-2)Gal6S(b1-4)Glc
Procedure, shortened: as §1

[6] = target: Fuc(a1-2)[Gal(a1-4)]Gal(b1-4)GlcNAc
Procedure, shortened: as §1

[7] = target: Fuc(a1-3)[Gal(b1-4)]GlcNAc
Procedure, shortened: as §1

[8] = target: Fuc(a1-3)[Gal(b1-4)]GlcNAc(b1-2)Man
Procedure, shortened: as §1

[9] = target: Gal(a1-3)Gal(b1-3)GlcNAc(b1-2)Man(a1-3)[Gal(a1-3)Gal(b1-3)GlcNAc(b1-2)Man(a1-6)]Man(b1-4)GlcNAc(b1-4)GlcNAc
Procedure, shortened: as §1

Gal(a1-3)Gal(b1-4)GlcNAc = target: Gal(a1-3)Gal(b1-4)GlcNAc
Procedure, shortened: as §1

[10] = target: Gal(a1-3)Gal(b1-4)GlcNAc(b1-2)Man(a1-3)[Gal(a1-3)Gal(b1-4)GlcNAc(b1-2)Man(a1-6)]Man(b1-4)GlcNAc(b1-4)GlcNAc
Procedure, shortened: as §1

[11] = target: Gal(a1-3)Gal(b1-4)[Fuc(a1-3)]GlcNAc
Procedure, shortened: as §1

[12] = target: Gal(a1-3)[Gal(a1-4)]Gal(b1-4)GlcNAc
Procedure, shortened: as §1

[13] = target: Gal(a1-4)Gal(b1-3)GlcNAc(b1-2)Man(a1-3)[Gal(a1-4)Gal(b1-3)GlcNAc(b1-2)Man(a1-6)]Man(b1-4)GlcNAc(b1-4)GlcNAc
Procedure, shortened: as §1

Gal(a1-4)Gal(b1-4)GlcNAc = target: Gal(a1-4)Gal(b1-4)GlcNAc
Procedure, shortened: as §1

[14] = target: Gal(a1-4)Gal(b1-4)GlcNAc(b1-2)Man(a1-3)[Gal(a1-4)Gal(b1-4)GlcNAc(b1-2)Man(a1-6)]Man(b1-4)GlcNAc(b1-4)GlcNAc
Procedure, shortened: as §1

[15] = target: Gal(a1-4)Gal(b1-4)GlcNAc(b1-3)Gal(b1-4)Glc
Procedure, shortened: as §1

Gal(a1-4)GlcNAc = target: Gal(a1-4)GlcNAc
Procedure, shortened: as §1

[16] = target: Gal(b1-3)Gal(b1-4)GlcNAc(b1-2)Man(a1-3)[Gal(b1-3)Gal(b1-4)GlcNAc(b1-2)Man(a1-6)]Man(b1-4)GlcNAc(b1-4)GlcNAc
Procedure, shortened: as §1

[17] = target: Gal(b1-3)GalNAc(b1-3)Gal(a1-4)Gal(b1-4)Glc
Procedure, shortened: as §1

[18] = target: Gal(b1-3)GlcNAc(b1-3)Gal(b1-4)Glc
Procedure, shortened: as §1

[19] = target: Gal(b1-4)GlcNAc(b1-2)Man(a1-6)[Man(a1-3)]Man(b1-4)GlcNAc(b1-4)GlcNAc
Procedure, shortened: as §1

Gal3S(b1-3)GlcNAc = target: Gal3S(b1-3)GlcNAc
Procedure, shortened: as §1

[20] = target: Gal3S(b1-3)[Fuc(a1-4)]GlcNAc
Procedure, shortened: as §1

[21] = target: GalNAc(b1-3)Gal(a1-4)Gal(b1-4)GlcNAc(b1-3)Gal(b1-4)Glc
Procedure, shortened: as §1

GalNAc(b1-4)GlcNAc = target: GalNAc(b1-4)GlcNAc
Procedure, shortened: as §1

[22] = target: GlcNAc(a1-4)Gal(b1-4)GlcNAc(b1-3)Gal(b1-4)Glc
Procedure, shortened: as §1

[23] = target: GlcNAc(a1-4)Gal(b1-4)GlcNAc(b1-3)Gal(b1-4)[Fuc(a1-3)]GlcNAc(b1-3)Gal(b1-4)[Fuc(a1-3)]GlcNAc
Procedure, shortened: as §1

[24] = target: GlcNAc(b1-2)Man(a1-3)[GlcNAc(b1-2)Man(a1-6)]Man(b1-4)GlcNAc(b1-4)[Fuc(a1-6)]GlcNAc
Procedure, shortened: as §1

[25] = target: GlcNAc(b1-2)[GlcNAc(b1-6)]Man(a1-6)[GlcNAc(b1-2)Man(a1-3)]Man(b1-4)GlcNAc(b1-4)[Fuc(a1-6)]GlcNAc
Procedure, shortened: as §1

[26] = target: GlcNAc(b1-3)Gal(b1-4)GlcNAc(b1-3)GalNAc
Procedure, shortened: as §1

[27] = target: GlcNAc(b1-3)[GlcNAc(b1-4)][GlcNAc(b1-6)]GlcNAc
Procedure, shortened: as §1

Man(a1-2)Man(a1-3)Man = target: Man(a1-2)Man(a1-3)Man
Procedure, shortened: as §1

[28] = target: Neu5Ac(a2-3)Gal(b1-4)GlcNAc(b1-2)Man(a1-3)[GlcNAc(b1-4)][Neu5Ac(a2-3)Gal(b1-4)GlcNAc(b1-2)Man(a1-6)]Man(b1-4)GlcNAc(b1-4)GlcNAc
Procedure, shortened: as §1

[29] = target: Neu5Ac(a2-3)Gal(b1-4)GlcNAc(b1-3)Gal(b1-4)[Fuc(a1-3)]GlcNAc
Procedure, shortened: as §1

[30] = target: Neu5Ac(a2-3)[GalNAc(b1-4)]Gal(b1-4)Glc
Procedure, shortened: as §1

[31] = target: Neu5Ac(a2-6)Gal(b1-4)GlcNAc6S
Procedure, shortened: as §1

[32] = target: Neu5Gc(a2-8)Neu5Ac(a2-3)Gal(b1-4)GlcNAc
Procedure, shortened: as §1

B1: PA-IL (Pseudomonas aeruginosa), Q05097 (protein)
chain: MAWKGEVLANNEAGQVTSIIYNPGDVITIVAAGWASYGPTQKWGPQGDREHPDQGLICHDAFCGALVMKIGNSGTIPVNTGLFRWVAPNNVQGAITLIYNDVPGTYGNNSGSFSVNIGKDQS
- glycan array binding signal (z-score) [1]: -0.197
- glycan array binding signal (z-score) [2]: -0.201
- glycan array binding signal (z-score) [3]: -0.185
- glycan array binding signal (z-score) [4]: -0.213
- glycan array binding signal (z-score) [5]: -0.225
- glycan array binding signal (z-score) (Fuc(a1-2)Gal6S(b1-4)Glc): -0.229
- glycan array binding signal (z-score) [6]: 5.44
- glycan array binding signal (z-score) [7]: -0.224
- glycan array binding signal (z-score) [8]: -0.233
- glycan array binding signal (z-score) [9]: 0.015
- glycan array binding signal (z-score) (Gal(a1-3)Gal(b1-4)GlcNAc): 5.08
- glycan array binding signal (z-score) [10]: 6.97
- glycan array binding signal (z-score) [11]: 5.02
- glycan array binding signal (z-score) [12]: 6.55
- glycan array binding signal (z-score) [13]: 7.29
- glycan array binding signal (z-score) (Gal(a1-4)Gal(b1-4)GlcNAc): 4.79
- glycan array binding signal (z-score) [14]: 8.23
- glycan array binding signal (z-score) [15]: 5.73
- glycan array binding signal (z-score) (Gal(a1-4)GlcNAc): 3.63
- glycan array binding signal (z-score) [16]: 7.65
- glycan array binding signal (z-score) [17]: -0.228
- glycan array binding signal (z-score) [18]: -0.228
- glycan array binding signal (z-score) [19]: -0.237
- glycan array binding signal (z-score) (Gal3S(b1-3)GlcNAc): -0.229
- glycan array binding signal (z-score) [20]: -0.225
- glycan array binding signal (z-score) [21]: -0.228
- glycan array binding signal (z-score) (GalNAc(b1-4)GlcNAc): -0.236
- glycan array binding signal (z-score) [22]: -0.23
- glycan array binding signal (z-score) [23]: -0.203
- glycan array binding signal (z-score) [24]: -0.214
- glycan array binding signal (z-score) [25]: -0.217
- glycan array binding signal (z-score) [26]: -0.221
- glycan array binding signal (z-score) [27]: -0.228
- glycan array binding signal (z-score) (Man(a1-2)Man(a1-3)Man): -0.226
- glycan array binding signal (z-score) [28]: -0.244
- glycan array binding signal (z-score) [29]: -0.226
- glycan array binding signal (z-score) [30]: -0.226
- glycan array binding signal (z-score) [31]: -0.228
- glycan array binding signal (z-score) [32]: -0.245
